# Reference: the supplement of paper PMC6555819
# System: VDR:RXRa (NR concentration 270 nM, RXRa partner concentration 90 nM)
# Experiment: PBM binding z-score (relative to random genomic background probes); higher = stronger binding; sequences stand for … in GC…GCGATTGACAGCGTAGAATGAAGG
# Experimental: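 Protein-binding microarray (Agilent 4x180K custom design, double-stranded 60-nt probes: 5' GC cap, 34-nt variable region, 24-nt constant primer region; full probe sequence given). Purified or IVT nuclear receptor:RXRα heterodimers (3:1 NR:RXRα, mostly 270:90 nM) or homodimers were incubated for 1 h in PBS with 2% milk and no ligand, then detected with Alexa488 antibodies. Fluorescence from o1-orientation probes (~5 replicates averaged) was converted to z-scores against 500 random hg19 background probes. Variable regions are seed direct-repeat (DR0–DR5) sites, all their single-nucleotide variants and half-site ablations.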
row,Sequence,PBM binding z-score
1,CAAACTAGGTCACCGGAAGGTCAAATTCCGCATG,5.9
2,TCTAGTTGGTCAAAGGTCACACGCTCGAAATGCG,5.38
3,ATACCCAGGTGATCGTGAGGTCGTTGATACTAAC,2.51
4,GCAGACAGGTGAAACGCAGGTAACACAGGGTGGC,-0.439
5,CCTAGCAGGCCAATGTGGGTCACTCAAGGCTTGA,1.02
6,CGTACTAGGTCAGAACAGGACAGTGAAGGATGAT,0.861
7,CGAACTAGGTCATCCAGGACAGCGAATACATTGA,4.63
8,ACTAGTTTGTCAGCTGAGGTCACACACAATTCGG,4.34
9,CCCTACGGGTCAAGGTTATAGCACGGGTGGTACG,3.26
10,ATCTCTAGGTAACAAGTTCAGTGGAAGAGAGGAC,2
11,TCTAGCAGGCCAGAGGTTCACTCAAGAGGTACGG,0.704
12,AGAATGAGGTTATACGTATATCAGGGAAGAAAGT,1.69
13,CGTCAAAGTTCAAGGTAACGTTACAGAAAGCAGC,3.97
14,ATCTCTAGGTAAAAGTTCAGTGAATCCCGAGGAT,1.31
15,TAGCCTAGGTCATTCATGGGCCAGTATAGAAAGC,2.16
16,ACAGACAGGTGAGTGAAGGTGACTCAGCTGGACG,-0.119
17,AGTCAATGTTCACTAGGTAACGTAAGATTCAGCT,-0.0351
18,TCGAGTAGGTTACCAATAGGGCATTCAGCTTTCT,0.152
19,GCTGACGGGTCAAAGGTTATAGCATGAATAGAAT,5.27
20,ACTAGTTGGTCAGCTGAGGTCATACACAATTCGG,4.73

row,Sequence,PBM binding z-score
1,AGAATGTGGTTATACGTAGATCAGGGAAGAAAGT,0.0519
2,TTACCTAGGTGAAGGTCGTTGATCCCTCTGTAGA,1.06
3,CGAACGACGGCATGAGTTGATAGCAAATGCCGAT,-0.72
4,CGAACTAGGTTAGAACAGGACAGTGAAGGATGAT,-0.215
5,TCTTGTAGATGAACAGGAGGTTAAGAAAGATCGA,0.644
6,TTGCCTAGGTCAGATCGGGCCAGTATACGCTATA,0.82
7,ACTAGTTGGTCATCTGAGGTCACACACAATTCGG,5.04
8,TCCTGTAGATCAACAGGAGGTTAAGAAAGATCGA,0.266
9,GATACAGGGTCAGCTAGAGGCCACAGTATGGAAA,3.76
10,CCGACTGGGGCATAAGGTTAGCATAAGCCAGCCC,-0.409
11,TCTGCTAGGTCAGCGATGGTCAGCTAATCTGCTA,0.126
12,ACTAGTTGGTCAGCTGAGCTCACACACAATTCGG,-0.299
13,AATACAGGGTCACTAGGACAGAGTAGGTACGAAT,3.97
14,ACTAGTTGGTCAGCTTAGGTCACACACAATTCGG,1.82
15,CCCAGCAGGCCAGGGTCACTCAAGCATTTCGCTT,2.42
16,ACTATTAGTTGAGACGAGGGCAACCGCTAGGTTG,0.628
17,CCAACTAGGTCAAAGGTCAAAGTCGAGCCAACCA,6.81
18,CGTCCCAGGTCAGAGAGGTCAGTGAATGCCGAGT,6.8
19,ATCTCTAGATAACCAAGTTCAGTGAATGCCGAAC,1.16
20,ATATGTAGATTACATCCGGGTCATTCAGGCTATG,3.34
